# Test results: PubChem BioAssay
# “And” between values parts separate entries of the source, which are not always exact repeats. Identical values can stand only once. The source made the active and inactive calls.
# What was measured:
# [1] = compound effects on lung adenocarcinoma cell viability – A549, calcein-AM fluorescence, 48 h, basal, profiling panel (AID 1162); conditions: higher = more signal
# [2] = compound effects on differentiated 3T3-L1 adipocyte viability – cell-based, 3T3-L1 adipocytes, calcein-AM fluorescence, 48 h, basal, profiling panel (AID 1163); conditions: 3T3-L1 adipocytes viability, higher = more signal
# [3] = compound effects on hepatocellular carcinoma cell viability – HepG2, calcein-AM fluorescence, 48 h, basal, profiling panel (AID 1164); conditions: higher = more signal
# [4] = compound effects on multiple myeloma cell viability – MM1S, calcein-AM fluorescence, 48 h, basal, profiling panel (AID 1165); conditions: higher = more signal
# [5] = calcein-AM signal in unstimulated myeloma cells – cell-based, calcein-AM fluorescence, 48 h, PK04 Diversity Set, profiling panel (AID 1166); conditions: RPMI8226 myeloma viability, higher = more signal;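 also: cells grown under basal conditions without added stimulus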
# [6] = JC-1 mitochondrial signal, unstimulated HepG2 cells – cell-based, JC-1 fluorescence, 24 h, 100 nL compound, profiling panel (AID 1167); conditions: HepG2 mitochondrial potential, higher = more signal
# [7] = JC-1 mitochondrial signal, unstimulated adipocytes – cell-based, JC-1 fluorescence, 3T3-L1 adipocytes, 24 h, 100 nL compound, profiling panel (AID 1168); conditions: JC-1 mitochondrial fluorescence, higher = more signal, called active from +8 up or from −8 down
# [8] = JC-1 mitochondrial signal, unstimulated myeloma cells – cell-based, JC-1 fluorescence, RPMI8226, 24 h, 100 nL compound, profiling panel (AID 1169); conditions: JC-1 mitochondrial potential fluorescence, higher = more signal
# [9] = JC-1 mitochondrial signal, unstimulated MM1S myeloma – cell-based, JC-1 fluorescence, 24 h, 100 nL compound, profiling panel (AID 1170); conditions: MM1S mitochondrial potential, higher = more signal
# [10] = resazurin metabolic signal in A549 cells – cell-based, resazurin fluorescence, 24 h, PK04 Diversity Set, profiling panel (AID 1171); conditions: A549 viability, higher = more signal, called active from +8 up or from −8 down
# Also: test concentration not given here.
Compound,z-score [1],z-score [2],z-score [3],z-score [4],z-score [5],z-score [6],z-score [7],z-score [8],z-score [9],z-score [10]
C=C[C@@H](C)[C@@H](O)c1ccc(OCCO)cc1,-0.61 and 0.227,0.513 and 0.464,-0.976 and 0.692,0.958 and -0.872,-0.754 and 0.96,0.299 and 1.09,-0.82 (inactive) and -0.165 (inactive),-0.0815 and 0.346,0.287 and -0.925,0.175 (inactive) and -0.652 (inactive)
CO[C@@H]1C=CCC(=O)N2CCC[C@H]2C(=O)OC[C@H](C)C(=O)OC[C@H]1C,0.616,0.345,1.33,0.383,-0.87,0.872,0.673 (inactive),-0.0289,0.331,0.87 (inactive)
CC(CO)N1C(=O)[C@@H]2C3C(=O)OCCC=C[C@H]3OC23C=CCN(c2ccc4ccccc4c2)C(=O)[C@@H]13 (stereo not given in full),-0.288 and -0.0156,0.0371 and -0.217,-0.463 and -0.565,0.0923 and 1.01,-0.526 and -0.237,-0.0969 and -0.0971,-0.684 (inactive) and -1.28 (inactive),-0.904 and 0.195,0.238 and 0.275,-0.124 (inactive) and 0.0409 (inactive)
CO[C@H]1COC(=O)[C@H](C)NC(=O)CC=C[C@@H](C)[C@H](OC)COC(=O)CC=C[C@@H]1C,1.51,0.459,0.235,0.0144,0.417,0.573,0.156 (inactive),0.56,1.04,0.74 (inactive)
CC(C)=CCCC(C)=CCON=C1C[C@@H](O)[C@@H](O)[C@@H]2[C@@H]3C(=O)N([C@@H](C)c4ccccc4)C(=O)[C@@H]3CC[C@H]12,0.0319,0.2,0.446,-2.88,-0.0017,0.374,1.08 (inactive),0.0351,-1.78,-1.38 (inactive)
CCOC(=O)c1ccc(NC(=O)O[C@H]2[C@H](OC(=O)Nc3ccccc3)[C@@H](OC(=O)Nc3ccccc3)[C@@H](OC)O[C@@H]2CO)cc1,-1 and -2.09,1.79 and 1.14,-1.92 and -2.54,-1.83 and -2.21,-1.56 and -2.49,-1.05 and -0.323,2.13 (inactive) and 0.661 (inactive),-0.464 and -0.37,-0.447 and -0.575,-3.35 (inactive) and -3.84 (inactive)
C=CC[C@@H](O)c1ccc(OCCO)cc1,0.589 and 0.923,-0.0396 and 0.764,1.22 and 0.876,1.17 and 1.23,0.834 and -1.19,1.28 and 1.15,-0.53 (inactive) and 0.676 (inactive),0.871 and 0.81,0.00142 and 1.08,-0.707 (inactive) and -0.779 (inactive)
